# PubChem BioAssay AID1053126 (Broad Institute, 2014)
# Measured potencies and affinities stand elsewhere. Calls of active or inactive are those of the source.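 The calls were made as follows: active = cell killing with a fitted half-effect concentration at or below twice the top valid dose; inconclusive = flat curve with 30 to 70 percent drop, or poor fit; inactive = the rest.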
# Assay: HEK293T cell cytotoxicity, dose response, cytotoxicity control, ATP luminescence, cherry-pick, set 6 (AID 1053126)
# Details: HEK293T viability, CellTiter-Glo ATP luminescence, 72 h; series mostly up to 26 µM
row,SMILES,outcome
1,CNNC(=S)NC1CC2CC1C1C=CCC21 (configuration not stated),inactive
2,COc1cccc2c(=O)c3c(cnn3C)n(C)c12,inactive
3,CCN(CC)c1ccc2c(C)c(Cl)c(=O)oc2c1,inactive
4,O=C(O)C1=CC[C@@H](c2ccc(Cl)cc2)N(S(=O)(=O)c2ccc(Cl)cc2)[C@H]1c1ccc(F)cc1,inactive
5,O=C(c1ccc(F)cc1)C1CCN(C(=O)Nc2ccccc2Cl)CC1,inactive
6,CC(C)N1CCc2c(sc(NC(=O)Cc3ccccc3)c2C#N)C1,inactive
7,COc1ccccc1/C=N/Nc1nc(C)cc(=O)[nH]1,inactive
8,O=C(c1cccc(Cl)c1)N1CCC(=O)N(C(COCc2ccccc2)Cc2ccccc2)CC1 (configuration not stated),inactive
9,Cc1nc2ccc(S(=O)(=O)Nc3ccc(-c4nc5cccnc5s4)cc3)cc2s1,inactive
10,Cc1cc(-c2nc3cccnc3s2)ccc1NS(=O)(=O)c1cccs1,inactive
11,Nc1nc(-c2cc(O)ccc2[N+](=O)[O-])cc(-c2ccccc2)c1[N+](=O)[O-],inactive
12,CN1CCN(c2nc3ccccn3c(=O)c2/C=C(\C#N)S(=O)(=O)c2ccccc2)CC1,inactive
13,COCCCn1c(=N)c(C(=O)NC2CCCCC2)cc2c(=O)n3ccccc3nc21,inactive
14,Cc1c(C(=O)NCc2cccc([N+](=O)[O-])c2)sc(=O)n1Cc1cccc(F)c1,inactive
15,CCOc1ccc2nc(NCCNC(=O)CC)c(C#N)cc2c1,inactive
16,O=C(CCCn1c(=O)c2sccc2n(Cc2cc(=O)n3ccccc3n2)c1=O)NCc1ccco1,inactive
17,O=C(Nc1ccc(-c2ccco2)cc1)C1CCCN(Cc2ccco2)C1 (configuration not stated),inactive
